# According to ChEMBL document CHEMBL3988442, “University of Dundee, Small-Polar-MMV Screening Library” (2021):
# Out of some 48,000 compounds screened, about 13,000 (27%) showed an effect of 50% or more. Some of the results follow.
# Test system: Wolbachia pipientis
# Assay: Anti-Wolbachia Cell-Based Screen
# Assay type: functional
# Parameters: scale not given: in the data most compounds retested in dose-response had high values
# Conditions: 5 µM
row,SMILES,Percent Effect [%]
1,Cc1cccc(-c2nc(C)nn2CN2CCN(S(C)(=O)=O)CC2)c1,-9.044
2,CCC(=O)NCC(=O)NCC1(c2c(F)cccc2F)CCCC1,-0.7519
3,COCC(=O)N1CCC2(CCC2NS(=O)(=O)c2ccccc2)CC1 (stereo unspecified),2.757
4,C[C@@H]1C[C@H]2CN(C(=O)C3=CCCCC3)C[C@H]2O1,0.662
5,CC(C)c1ccsc1C(=O)N1CCCN(Cc2cscn2)CC1,10.39
6,Cn1cccc1C(=O)N1C[C@@H]2C[C@@H](c3nnc(C4CC4)o3)O[C@@H]2C1,104.3
7,CC(=O)N1CCCN(C(=O)Cc2ccc3c(c2)OCO3)CC1,1.177
8,CS(=O)(=O)CCN1CC(c2ccccc2)(c2ccccc2)CCC1=O,-17.1
9,CCc1ncncc1C(=O)NCCNS(=O)(=O)c1ccccc1,12.25
10,O=C(c1c[nH]nn1)N1CCN(C(c2ccccc2)C(F)(F)F)CC1 (stereo unspecified),0.659
11,O=C(c1ccc(Cl)cc1)N1CCC(N2CCNC2=O)CC1,109.7
12,Cn1ncc(NC(=O)Cn2cc(-c3ccc(F)cn3)cn2)n1,2.479
13,Cc1nnc(N2C[C@@H]3CCCO[C@@H]3[C@H](N3CCCC3=O)C2)s1.O=C(O)C(F)(F)F,-2.907
14,Cc1cc(C(=O)N2CCc3nnc(N)cc3C2)c(C)n1-c1cccnc1,-7.22
15,COc1ccc(-c2cccc(-c3ccn(CC4COCCO4)n3)c2)nn1 (stereo unspecified),-12.89
16,Cc1cccc(CN2C[C@@H]3CN(C(=O)c4conc4C)C[C@@H]3C2=O)c1,2.313
17,CN(C)c1ccc(CCCNC(=O)NCC(O)c2cccs2)cc1 (stereo unspecified),15.76
18,CC1CN(c2ccc(CNC(=O)NCCO)cn2)CCO1 (stereo unspecified),-1.494
19,CCCc1nc(C)c(C(=O)NC2CCN(CC(N)=O)CC2)s1,7.483
20,CCOc1ncccc1C(=O)NC1CC(=O)N(CC(F)(F)F)C1 (stereo unspecified),-4.406
21,O=C(C1CC(F)(F)C1)N1CC[C@H]2OCC[C@@]2(COCC2CC2)C1,-8.729
22,Cc1nn(C(C)C)c(C)c1S(=O)(=O)Nc1ccc(C(=O)O)c(Cl)c1,2.82
23,CC(C)(C)c1cn2nc(N3CCCC3Cn3cccn3)sc2n1 (stereo unspecified),7.986

row,SMILES,Percent Effect [%]
1,COc1ccc(NC(=O)Nc2cnc(N3CCN(C)CC3)nc2)cc1Cl,89.39
2,CCS(=O)(=O)NCCCNC1CSCCc2ccccc21 (stereo unspecified),1.268
3,CN(C)C(=O)N1CCC(C(=O)N2CCOC(CC3CCCCC3)C2)CC1 (stereo unspecified),1.077
4,CN(CCCc1cnn(C)c1)Cc1cc2n(n1)CCNC2,121.7
5,COc1ccnc(N2CCN(Cc3ncc(-c4ccccc4)o3)CC2)n1,-5.442
6,Cc1c(C2CCCN(C(=O)c3cccnc3)C2)n2c(nc1=O)CCC2 (stereo unspecified),104.3
7,CO[C@@H]1CC[C@@H](NC(=O)c2ccc(OCCN3CCCC3)cc2)[C@H]1O,109.4
8,Cc1cc(Cn2cc(C(C)Cc3ccc4c(c3)OCO4)nn2)n[nH]1 (stereo unspecified),3.819
9,CCS(=O)(=O)N1C[C@@H](c2ccccc2)[C@@]2(CCNC2=O)C1,107.9
10,Fc1ccc(OCC2CCCO2)c(NCc2cn3cccnc3n2)c1 (stereo unspecified),-2.31
11,O=C(CN1CCCC(c2ccn[nH]2)C1)Nc1nc2c(s1)CCCC2 (stereo unspecified),3.48
12,CC(=O)N1CC2(CCN(S(=O)(=O)N(C)C)CC2)C2(CCNC2=O)C1 (stereo unspecified),-32.61
13,Cc1cnc(N2CCO[C@@H]3CC(COCc4cccnc4)C[C@H]32)nc1.O=C(O)C(F)(F)F.O=C(O)C(F)(F)F (stereo partly specified),79.55
14,COc1ccccc1CNC(=O)N1CCCC(CO)C1 (stereo unspecified),3.322
15,COc1cc(CN2CCCC2)ccc1OC12CCCN(CC1)C2 (stereo unspecified),119.4
16,COc1ccc(F)cc1C(=O)N1C[C@H]2CC[C@@H]1CN(c1ncccn1)C2,11.2
17,Cc1nc(C(C)C)sc1C(=O)N(C)CCCc1cnn(C)c1,-1.065
18,CCN1C(=O)C2(CCOCC2)c2cc(NC(=O)c3cnoc3C)ccc21,-1.334
19,CC1=C(C(=O)N2CCOC(Cc3cccc(C(F)(F)F)c3)C2)OCCO1 (stereo unspecified),-4.78
20,CCN(Cc1cc(-c2ccccn2)no1)C1CCS(=O)(=O)C1 (stereo unspecified),-17.52
21,O=C([C@H]1COC[C@H]2CN(C3CCCC3)C[C@H]21)N1CCOCC1,-18.92
22,Cn1ncc2c1C(COCC1CC1)CN(C(=O)c1ccoc1)C2 (stereo unspecified),107.9
23,COc1ccc2[nH]nc(CN3CCC(C(=O)N4CCCCC4)CC3)c2c1,-39.46

row,SMILES,Percent Effect [%]
1,O=C(O)C(F)(F)F.O=C(c1cnccn1)N1CC2(CCN(Cc3ccsc3)C2)C1,96.61
2,Cc1cc(CCC(=O)N2CCC(O)CC2)ccc1Br,-5.317
3,COc1ccnc(N2CCN(C(=O)c3csc(C)n3)CC2)n1,-2.798
4,O=C(O)C(F)(F)F.c1cnc(N2CCCn3nnc(COCC4CC4)c3C2)nc1,-15.27
5,CCn1cnnc1C1CCN(C(=O)c2ccoc2C)CC1,104.9
6,O=C(Cc1ccc2c(c1)CCC2)N1CCCC(n2cccn2)C1 (stereo unspecified),-2.086
7,O=C(C1COCCO1)N1CCN(CC(F)(F)F)c2ccccc21 (stereo unspecified),122.9
8,CC(C)c1nnc2n1CCN(Cc1csc(CC(=O)N(C)C)n1)C2,-25.19
9,Cc1cnc2n(c1=O)C(CC(=O)NCc1ccco1)CS2 (stereo unspecified),71.35
10,CS(=O)(=O)NC1CCCN(C(=O)NCc2cccc(F)c2)C1 (stereo unspecified),119.2
11,Cc1ccc(N2N=C(C(=O)N(C)Cc3ccco3)NCC2=O)cc1,2.373
12,O=C(NCCc1ccc(Cl)s1)NCc1nnc2n1CCC2,3.587
13,C/C(NC(=O)c1ccccn1)=C1\C(=O)C[C@@H]2[C@H]1C2(C)C,103
14,O=C(Cc1ccc(F)cc1Cl)N1C[C@@H](CN2CCC(O)CC2)[C@@H](CO)C1,-45.53
15,Cc1cc(CNC(=O)CC2CCN(C(C)C)CC2)n(C)n1,-16.42
16,O=C(CCN1CCOCC1)N1CCC(Cc2ccc(CO)cc2)C1 (stereo unspecified),-13.67
17,O=C(O)C(F)(F)F.O=C1[C@H]2CN(CC3CCOCC3)C[C@H]2CN1Cc1cccc(F)c1,-3.595
18,Cc1nc(C(=O)N2CCOC(Cc3ccccc3)C2)co1 (stereo unspecified),119.2
19,Cc1cccc(CC(=O)NS(=O)(=O)c2ccc(F)c(F)c2)c1,-13.3
20,CCCN1CCC(NC(=O)c2csc(C)c2-c2ccccc2)CC1,2.697
21,COc1nn(C)cc1C(=O)NCC(=O)NCc1ccccn1,5.267
22,CCN(Cc1ccc2c(c1)OCO2)S(=O)(=O)N(C)C(C)C,112.9
23,c1c[nH]c2nc(C3CCNC3)nc-2c1 (stereo unspecified),89.57

row,SMILES,Percent Effect [%]
1,O=C(O)C(F)(F)F.O=C([C@@H]1C[C@H]2[C@H](CCN2Cc2nccs2)O1)N1CCOCC1,-8.158
2,CCn1c(C2CCN(C(=O)CCc3cc(Cl)no3)CC2)nn(C)c1=O,91.1
3,Cc1n[nH]c(C)c1NC(=O)CN1CCOC(Cn2cccn2)C1 (stereo unspecified),4.084
4,O=C(O)c1ccnc(SCC(F)(F)F)c1,103
5,Cl.O=C(c1cccc(F)c1)N1CCCC1c1ncc2c(n1)CCNC2 (stereo unspecified),105.4
6,O=C(c1cc(F)ccc1F)C1CCN(C(=O)c2ccco2)CC1,137.2
7,O=C(O)c1ccnc(-c2ccnc(COc3cccc(F)c3)n2)c1,-102.4
8,Cn1nc(COc2cccnc2)c2c1CCN(Cc1ccco1)C2.O=C(O)C(F)(F)F.O=C(O)C(F)(F)F,-12.77
9,Cc1cn2c(n1)CCC(NC(=O)c1nc(C)ncc1Cl)C2 (stereo unspecified),-6.875
10,NC(=O)CN1CCCC(C(=O)N2CCC(O)(Cc3ccccc3)CC2)C1 (stereo unspecified),12.2
11,O=C(c1c[nH]c(=O)[nH]1)N1CCc2ccccc21,14.35
12,O=C(C1CC(=O)N(c2ccccc2Br)C1)N1CCCCCC1 (stereo unspecified),6.985
13,Cc1ccc(C(C)N(C)CCS(=O)(=O)CCC(N)=O)cc1 (stereo unspecified),1.361
14,CC(=O)NCC(=O)N1C[C@H](OCc2cccnc2)[C@H]2COC[C@H]21,-9.929
15,CCn1cc(NC(=O)C2CCN(CC(=O)NCC(C)C)CC2)cn1,118.6
16,COCCNC(=O)CSc1nnc(OC(C)C)s1,5
17,CC(COCC(F)(F)F)NC(=O)c1ccc(-c2ccco2)[nH]c1=O (stereo unspecified),-22
18,CCN(Cc1ccoc1)C(=O)c1ccc(C)c(S(N)(=O)=O)c1,0.3555
19,CN(Cc1ccsc1)C(=O)C1CCC(=O)N(Cc2ccccn2)C1 (stereo unspecified),0.2635
20,CCc1cnc(CN(C)C(C)C(=O)N2CCc3ccccc3C2)s1 (stereo unspecified),-7.357
21,CCC(CC)CN1CCCn2nc(CNC(=O)COC)cc2C1,4.127
22,Cc1ccc(C(=O)N2CC3(CCNCC3)c3cc(Cl)ccc32)cn1.O=C(O)C(F)(F)F.O=C(O)C(F)(F)F,107.7
